According to PubChem BioAssay AID1159580 (chemical genetic matrix, 2015):
“And” between values parts separate entries of the source, which are not always exact repeats. Identical values can stand only once. About 2,000 (36%) of roughly 5,500 compounds were called active. About 18% were inconclusive and are not listed. No stated cut-off is given here; in the data, active means normalized growth mostly below about 0.91 (no sharp cut-off); inconclusive means no clear call, values can overlap the other calls; inactive means mostly above about 0.92. The list shows a part of the results.

Test: chemical genetic growth profiling, strain panel (AID 1159580);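 further: tested at 20 µM; growth read once vehicle control cultures reached saturation at 30 °C; 1 = growth at the plate median or of vehicle wells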
Conditions: S. cerevisiae deletion strains, growth OD

Measured: normalized growth

CCN(CCO)CCCC(C)Nc1ccnc2cc(Cl)ccc12 (configuration not stated)
inactive: locus YAL013W, strain DEP1, stronger effect = lower value 1.01 | locus YAL021C, strain ccr4, stronger effect = lower value 1.03 | locus YAL026C, strain drs2, stronger effect = lower value 1 | locus YAL030W, strain snc1, stronger effect = lower value 0.997 | locus YBL061C, strain skt5, stronger effect = lower value 1 | locus YBR009C, strain hhf1, stronger effect = lower value 1.01 | locus YBR021W, strain FUR4, stronger effect = lower value 1 | locus YBR023C, strain chs3, stronger effect = lower value 0.998 | locus YBR171W, strain sec66, stronger effect = lower value 1.01 | locus YBR229C, strain ROT2, stronger effect = lower value 0.991 | locus YBR231C, strain swc5, stronger effect = lower value 1.01 | locus YBR279W, strain paf1, stronger effect = lower value 1.01 | locus YCL011C, strain gbp2, stronger effect = lower value 1 | locus YCL016C, strain dcc1, stronger effect = lower value 1 | locus YCL029C, strain bik1, stronger effect = lower value 1.01 | locus YCL061C, strain MRC1, stronger effect = lower value 0.993 | locus YCL069W, strain vba3, stronger effect = lower value 0.998 | locus YCR088W, strain abp1, stronger effect = lower value 0.997 | locus YDL005C, strain med2, stronger effect = lower value 0.994 | locus YDL035C, strain GPR1, stronger effect = lower value 1.02 | locus YDL040C, strain nat1, stronger effect = lower value 0.999 | locus YDL074C, strain BRE1, stronger effect = lower value 1.01 | locus YDL101C, strain DUN1, stronger effect = lower value 1.02 | locus YDL134C, strain PPH21, stronger effect = lower value 1 | locus YDL185W, strain tfp1, stronger effect = lower value 1.01 | locus YDL192W, strain arf1, stronger effect = lower value 1.01 | locus YDR001C, strain nth1, stronger effect = lower value 1 | locus YDR069C, strain doa4, stronger effect = lower value 1.01 | locus YDR101C, strain arx1, stronger effect = lower value 1.02 | locus YDR137W, strain rgp1, stronger effect = lower value 0.978 | locus YDR150W, strain NUM1, stronger effect = lower value 1.01 | locus YDR159W, strain sac3, stronger effect = lower value 0.999 | locus YDR162C, strain NBP2, stronger effect = lower value 1.01 | locus YDR195W, strain ref2 1 | locus YDR297W, strain sur2, stronger effect = lower value 1.01 | locus YDR318W, strain mcm21, stronger effect = lower value 1.03 | locus YDR334W, strain swr1, stronger effect = lower value 1.01 | locus YDR335W, strain msn5, stronger effect = lower value 0.999 | locus YDR388W, stronger effect = lower value 1.01 | locus YDR392W, strain spt3, stronger effect = lower value 1.03 | locus YDR502C, strain sam2, stronger effect = lower value 1.02 | locus YEL003W, strain gim4, stronger effect = lower value 1 | locus YEL037C, strain rad23, stronger effect = lower value 1.01 | locus YEL061C, strain CIN8 (second series), stronger effect = lower value 1.01 | locus YEL061C, strain CIN8, stronger effect = lower value 1.01 | locus YER015W, strain faa2, stronger effect = lower value 1.01 | locus YER016W, strain bim1, stronger effect = lower value 1 | locus YER110C, stronger effect = lower value 1.01 | locus YER111C, strain swi4, stronger effect = lower value 1 | locus YER155C, strain BEM2 (second series), stronger effect = lower value 1 | locus YER155C, strain BEM2, stronger effect = lower value 1.01 | locus YER167W, strain BCK2, stronger effect = lower value 1.01 | locus YFR010W, strain ubp6, stronger effect = lower value 1.01 | locus YGL078C, strain dbp3, stronger effect = lower value 1.02 | locus YGL086W, strain mad1, stronger effect = lower value 1.02 | locus YGL167C, strain pmr1, stronger effect = lower value 0.994 | locus YGL173C, strain kem1, stronger effect = lower value 0.996 | locus YGL227W, strain vid30, stronger effect = lower value 0.997 | locus YGL240W, strain doc1, stronger effect = lower value 1.01 | locus YGL248W, strain PDE1, stronger effect = lower value 0.993 | locus YGL253W, strain hxk2, stronger effect = lower value 0.999 | locus YGR078C, strain PAC10, stronger effect = lower value 1.03 | locus YGR135W, strain pre9, stronger effect = lower value 1.01 | locus YGR229C, strain SMI1, stronger effect = lower value 1.03 | locus YGR252W, strain gcn5, stronger effect = lower value 1.21 | locus YHR013C, strain ard1, stronger effect = lower value 1 | locus YHR027C, strain rpn1, stronger effect = lower value 0.988 | locus YHR030C, strain SLT2, stronger effect = lower value 1.01 and 0.985 | locus YHR079C, strain IRE1 (second series), stronger effect = lower value 1.01 | locus YHR079C, strain IRE1, stronger effect = lower value 0.99 | locus YHR094C, strain hxt1, stronger effect = lower value 1.01 | locus YHR129C, strain ARP1, stronger effect = lower value 1.01 | locus YHR142W, strain chs7, stronger effect = lower value 1 | locus YHR200W, strain rpn10, stronger effect = lower value 1.02 | locus YIL066C, strain RNR3, stronger effect = lower value 1.03 | locus YIL073C, strain SPO22, stronger effect = lower value 1.05 | locus YIL125W, strain kgd1, stronger effect = lower value 1 | locus YIR030C, strain dcg1, stronger effect = lower value 1.01 | locus YJL092W, strain hpr5, stronger effect = lower value 0.998 | locus YJL095W, strain BCK1 (second series), stronger effect = lower value 0.995 | locus YJL095W, strain BCK1, stronger effect = lower value 1.01 | locus YJL115W, strain asf1, stronger effect = lower value 1.01 | locus YJL129C, strain trk1, stronger effect = lower value 0.991 | locus YJL134W, strain LCB3, stronger effect = lower value 1.01 | locus YJL154C, strain vps35, stronger effect = lower value 1.01 | locus YJL164C, strain tpk1, stronger effect = lower value 1 | locus YJL166W, strain qcr8, stronger effect = lower value 1 | locus YJL168C, strain set2, stronger effect = lower value 1.01 | locus YJL187C, strain SWE1 (second series), stronger effect = lower value 1.02 | locus YJL187C, strain SWE1, stronger effect = lower value 0.999 | locus YJR043C, strain POL32, stronger effect = lower value 1.04 | locus YJR066W, strain TOR1, stronger effect = lower value 0.961
